# HepG2 viability = counter-screen for TGF-b inhibitors: cytotoxicity in HepG2 cells; actives 0.76% (n = 410,000); Potency, µM (top dose mostly 46.1 µM), inactives show top-dose activity change, negative = cytotoxicity, most hits filed as cytotoxic; HepG2 CAGA-GFP viability, ATP luminescence, 18 h; also: potency is read from the fitted curve at half-maximal effect
#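 HepG2 CAGA-GFP cells (1000/well, DMEM with 1% FBS) received compound, then TGF-beta at 500 pg/mL final, and were incubated 18 hours at 37 degrees C. Viability was read by CellTiter-Glo luminescence. Media-only wells were set as complete cell-killing and DMSO as no toxicity.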
# TGFb SMAD3 inh = inhibitors of TGF-b signaling. HepG2 CAGA-GFP TGF-b/SMAD3 reporter, GFP fluorescence, 18 h; TGF-beta stimulated, 500 pg/mL final. Potency, µM (titrated, usually from 46.1 µM), without a hit: top-dose activity, negative = inhibition, usual class: inhibitors. actives 1.2% (n = 410,000); also: potency is read from the fitted curve at half-maximal effect; % is scaled to controls: 0 for no effect and ±100 for the full control effect; nearly all actives have a fitted effect of over 65% in size
#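 Inhibition was scored as loss of TGF-beta-induced (500 pg/mL final, 18 hours, 37 degrees C) GFP in HEPG2 cells carrying a CAGA-GFP reporter, in DMEM with 1% FBS. Well GFP was summed per cell; Activity was normalised to unstimulated and stimulated DMSO wells, then concentration-response fitting.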
# ASM inhibitor = human S-ASM enzyme inhibition. placental ASM, HMU-PC fluorogenic substrate, 60 min. Potency, µM (series often up to 57.5 µM), for inactives: top-dose activity change, negative = inhibition, actives largely listed as inhibitors. actives 0.006% (n = 340,000); also: potency is read from the fitted curve at half-maximal effect
# Target sequence (P17405 47-631 limits assumed): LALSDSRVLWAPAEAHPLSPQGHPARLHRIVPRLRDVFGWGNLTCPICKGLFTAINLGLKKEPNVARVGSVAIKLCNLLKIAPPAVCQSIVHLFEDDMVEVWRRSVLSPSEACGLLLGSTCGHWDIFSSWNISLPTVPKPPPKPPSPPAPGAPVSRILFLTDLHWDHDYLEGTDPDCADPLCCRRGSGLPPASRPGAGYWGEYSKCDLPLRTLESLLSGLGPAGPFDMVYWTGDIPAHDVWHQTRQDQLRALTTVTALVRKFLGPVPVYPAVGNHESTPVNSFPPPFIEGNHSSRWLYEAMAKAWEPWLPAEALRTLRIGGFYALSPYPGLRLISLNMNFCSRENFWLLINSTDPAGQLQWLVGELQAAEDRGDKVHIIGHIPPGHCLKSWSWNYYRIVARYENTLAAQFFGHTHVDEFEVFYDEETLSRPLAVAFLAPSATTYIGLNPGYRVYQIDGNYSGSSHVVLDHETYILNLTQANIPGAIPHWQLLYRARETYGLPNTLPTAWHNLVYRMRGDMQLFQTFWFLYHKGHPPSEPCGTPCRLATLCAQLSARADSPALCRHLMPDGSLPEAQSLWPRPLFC
#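 qHTS format. ASM enzyme prepared from human placenta hydrolyses the fluorogenic substrate HMU-PC0 (9 uM final) over 60 min at 37 °C after a 10 min compound preincubation.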
# IL1B secr inh = blocks inflammasome-driven IL-1 beta release; THP-1 LPS/ATP IL-1B secretion, AlphaLISA, 16 h; active compounds read low; activity change, % at 57.5 µM; actives 4.7% (n = 360,000); AID 743279; in the data active = activity change below about -50%; inconclusive = mostly about -30% to -49%; also: % is scaled to controls: 0 for no effect and ±100 for the full control effect
#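 Secreted IL-1B measured by AlphaLISA bead assay after 16 h compound exposure of THP-1 cells; compounds (final up to 57.5 uM) added 1 h before LPS (250 ng/mL) and ATP (1.25 mM) stimulation; lower signal means less secretion.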
# TDP1 cell CPT = growth inhibition of DT40 Tdp1-/-;hTDP1 cells with camptothecin (screen for TDP1 inhibitors) | Potency, µM (series often up to 46.2 µM), for inactives: at the highest dose activity change, negative = growth inhibition, actives largely listed as inhibitors | chicken DT40 Tdp1-/-;hTDP1 cells + 20 nM CPT, ATP luminescence, 48 h | actives 12% (n = 420,000); also: potency is read from the fitted curve at half-maximal effect; % is scaled to controls: 0 for no effect and ±100 for the full control effect; nearly all actives have a fitted effect of over 55% in size
#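 Chicken DT40 Tdp1-/- cells stably complemented with human TDP1 were seeded at 400 cells/well in medium containing 20 nM camptothecin, exposed to pin-transferred compounds, and grown at 37 °C for at least 48 hr. Viability was read as ATP luminescence.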
# DT40 TDP1 no CPT = qHTS for Inhibitors of human tyrosyl-DNA phosphodiesterase 1 (TDP1): qHTS in cells in absence of CPT; DT40 Tdp1-/- hTDP1 cells, no CPT, ATP luminescence, 48 h; actives 15% (n = 420,000); AID 686978, 2013; Potency, µM (top dose mostly 46.2 µM), without a hit: top-dose activity change, negative = growth inhibition, usual class: inhibitors; also: potency is read from the fitted curve at half-maximal effect; % is scaled to controls: 0 for no effect and ±100 for the full control effect; nearly all actives have a fitted effect of over 55% in size
#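 Luminescent ATP content (CellTiter-Glo) served as the growth readout. Knockout chicken DT40 cells expressing human TDP1 were exposed to compounds without camptothecin for a minimum 48 hr at 37 °C.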
# * marks the source's active call; other numbers are inactive results; i = inactive; ? = inconclusive; nt = no result given; [ ] = remark or other dose. A selection: hits, their analogues and other compounds. The true share with any hit is near 19%. Unless noted, calls follow the shape of the dose curve; as a rule, active = well fitted curve in the direction sought with a large enough effect; inconclusive = small, poorly fitted or top-dose-only effect, or another doubt; inactive = no such curve, though single readings can be large; an effect the other way counts as inactive or inconclusive.
SMILES,HepG2 viability,TGFb SMAD3 inh,ASM inhibitor,IL1B secr inh,TDP1 cell CPT,DT40 TDP1 no CPT
O=C(NNC(=O)c1ccc2ccccc2c1O)c1ccccc1Cl,-35%,-23%,7%,7,?,13µM*
CCOc1ccc2oc(C(=O)OCC(=O)NC3CCCC3)c(C)c2c1,2%,-3%,2%,14,?,-10%
CCOc1ccc(-c2cc3c(=O)n(CC(=O)NCc4ccc(Cl)cc4)ccn3n2)cc1,3%,0%,nt,nt,-14%,0%
CS(=O)(=O)c1ccc(NC(=O)CCN2C(=O)C3CCCCC3C2=O)cc1 (centres undefined),1%,-7%,nt,0,-9%,-12%
Cn1c2ccccc2c2cc(C(=O)NNC(=O)CCl)sc21,-28%,-21%,2%,-133*,3.7µM*,9.2µM*
Cc1onc(-c2ccccc2Cl)c1C(=O)N(Cc1nc(-c2ccccc2)no1)C1CCCCC1,3%,-1%,-7%,7,?,18µM*
Oc1ccc(NC(=S)N=Nc2c(O)[nH]c3ccc(Br)cc23)cc1,22µM*,?,?,-64*,-78%,23µM*
N#Cc1ccc(NC(=O)COC(=O)c2cccc(S(=O)(=O)N3CCCC3)c2)cc1,-3%,-1%,nt,-16,-10%,?
Cc1cc(N2CCC(C(=O)Nc3ccccc3Cl)CC2)n2nc(C)c(-c3ccc(Cl)cc3)c2n1,-5%,-4%,nt,nt,7%,-60%
N=C(N)SCc1ccc(Cl)c2ccccc12,-38%,?,-3%,-101*,?,?
CCCn1c(SC(C)C(=O)NC2CCCC(C)C2C)n[nH]c1=O (centres undefined),-8%,-8%,nt,5,?,?
Cc1cc(CN2CCN(c3cccc(C)c3C)CC2)cs1,-26%,?,nt,nt,23µM*,15µM*
COC(=O)C1CCN(Cc2ccc3c(c2)CN(C(=O)c2cc(C4CC4)on2)CCO3)CC1,nt,nt,nt,nt,16%[9.04 µM],-19%
Cc1ccc(OCc2nc3c4c(ncn3n2)-c2ccccc2CC42CCCC2)cc1,1%,?,-2%,14,-17%,?
O=S(=O)(c1ccccc1)N1CCN(c2ncccn2)CC1,0%,-20%,3%,0,-23%,-8%
CCn1c(SCC(=O)NC(C)(C)C)nnc1-c1ccncc1,2%,-3%,5%,3,-2%,9%
C=CCOC(=O)C1=C(C)NC(C)=C(C(=O)OCC=C)C1c1ccc(C)o1,6%,-14%,10%,-77*,?,?
COc1cc(NS(=O)(=O)c2ccc3oc(=O)c4ncn(C)c4c3c2)cc(OC)c1,4%,18%,nt,nt,-1%,-9%
Cc1nc(-c2coc3c(CN(C)C)c(O)ccc3c2=O)cs1,0%,-1%,72%,28,?,-11%
CC1(C)CC(=O)C=C(c2ccc(-c3cnc4ccccc4c3)cc2)C1=O,-23%,-6%,nt,-4,?,23µM*
CC(=O)OC1CC2C(C)(C)C(O)CCC2(C)C2CC[C@]3(C)C(=CC(=O)OC3c3ccoc3)C12C (some centres undefined),nt,nt,nt,nt,-21%,-27%
CC(=O)NC1=NN(C(C)=O)C(C)(c2ccc3ccccc3c2)S1 (centres undefined),-5%,4%,-1%,21,-27%,?
Cc1cc(C)c(NC(=O)CN2C(=O)NC3(CCCc4ccccc43)C2=O)c(Cl)c1 (centres undefined),-14%,-15%,-2%,-20,?,18µM*
CCCn1c2ccccc2c2cnn(CC(=O)Nc3cccc(C(=O)OCC)c3)c(=O)c21,2%,-1%,nt,nt,-22%,-20%
COc1cc(CN(C)CCc2ccccc2)ccc1OCc1ccccc1,-48%,8%,0%,?,?,26µM*
SMILES,HepG2 viability,TGFb SMAD3 inh,ASM inhibitor,IL1B secr inh,TDP1 cell CPT,DT40 TDP1 no CPT
O=C(Nc1ccc(N2CCN(C(=O)c3ccc(Cl)cc3)CC2)cc1)c1cc2ccccc2o1,4%,-8%,-2%,-1,?,-19%
Cc1ccc(NC(=O)CN2C(=O)c3cccnc3Oc3ccc(Cl)cc32)cc1,-10%,0%,nt,nt,21µM*,29µM*
Cc1ccc(CNS(=O)(=O)c2ccc3c(c2)NC(=O)CS3)cc1,-8%,-30%,-2%,20,?,15µM*
O=C(Cn1c(-c2ccccn2)nc2ccccc21)N/N=C/c1cccnc1,-2%,10%,-2%,nt,-6%,?
COc1cccc(C2c3cc4c(cc3OC(N3CCOCC3)C2C)OCO4)c1O (centres undefined),-5%,?,-2%,0,-91%,8.2µM*
Cc1ccccc1-c1noc(CCC(=O)Nc2cccc(C)c2C)n1,-1%,?,nt,nt,-10%,16µM*
CCc1ccc(S(=O)(=O)O)cc1,nt,nt,nt,nt,-7%,-16%
COc1ccc(CC(=O)NNS(=O)(=O)c2ccccc2[N+](=O)[O-])cc1,12%,10%,3%,5,-3%,2%
Cc1cc([N+](=O)[O-])ccc1NC(=O)CSc1nncn1-c1cccnc1,1%,-1%,2%,-4,-4%,-23%
Cc1cccc(CN(C)C[C@@H]2OCc3cnnn3CCCC(=O)N([C@H](C)CO)C[C@H]2C)c1,-6%,-4%,nt,1,-4%,-26%
O=C(Nc1nc(-c2ccc3c(c2)OCCO3)cs1)c1ccc(Br)o1,-58%,?,nt,-25,4%,?
CN(C)CCCN1c2ccccc2CCc2ccc(Cl)cc21,-56%,-28%,4%,?,15µM*,10µM*
CCOc1ccc(-c2ccc(SCC(=O)Nc3nnc(CC)s3)nn2)cc1,9%,4%,0%,4,8%,4%
COc1ccccc1OCCOc1ccc(C(=O)c2ccccc2)cc1,-2%,0%,-6%,-12,18µM*,?
c1ccc(NN=C(c2ccccc2)c2cccs2)cc1,-19%,-15%,nt,-14,-7%,21µM*
Cc1cnc(-n2ncc(C(=O)N(CCO)C(C)C)c2-c2cccs2)nc1-c1ccc(F)cc1,nt,nt,nt,nt,-4%,?
Cc1cc(C(=O)NNC(=O)CN2C(=O)NC3(CCCCC3)C2=O)c(C)o1,0%,17%,2%,0,-5%,-2%
CC1CCC(NC(=O)COc2ccc(C(=O)c3ccccc3)cc2)CC1 (centres undefined),-34%,-23%,-1%,-65*,?,10µM*
COc1ccc(NS(=O)(=O)NC(=O)c2c(C)n(C)c3ccccc23)cc1,-4%,-3%,-7%,33,-3%,22%

# Compound activity from PubChem BioAssay.
